Screening results (PubChem BioAssay)
TNAP act mid DEA: activates human TNAP at intermediate phosphate acceptor concentration; AID 813; P05186; purified TNAP, CDP-star luminescence, 100 mM DEA, 30 min; hits give high values; scale: 0 levamisole-inhibited, 1 vehicle-only enzyme; 64,000 tested, under 10 active; activation factor at 20 µM;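 active = activation factor of at least 2 at 20 µM, relative to controls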
PLAP act: human PLAP activation | P05187 | purified PLAP enzyme, luminescent substrate read-out; hits give high values | activation fold at 20 µM | actives 1.2% (n = 96,000) | AID 696; in the data active = activation fold above about 2
HePTP inhibitor: blocks human HePTP tyrosine phosphatase; actives 0.64% (n = 110,000); recombinant HePTP phosphatase activity, OD absorbance; AID 521; inhibition, % at 20 µM; P35236; in the data active = inhibition above about 50%
Target sequence (P35236 whole entry, looked up): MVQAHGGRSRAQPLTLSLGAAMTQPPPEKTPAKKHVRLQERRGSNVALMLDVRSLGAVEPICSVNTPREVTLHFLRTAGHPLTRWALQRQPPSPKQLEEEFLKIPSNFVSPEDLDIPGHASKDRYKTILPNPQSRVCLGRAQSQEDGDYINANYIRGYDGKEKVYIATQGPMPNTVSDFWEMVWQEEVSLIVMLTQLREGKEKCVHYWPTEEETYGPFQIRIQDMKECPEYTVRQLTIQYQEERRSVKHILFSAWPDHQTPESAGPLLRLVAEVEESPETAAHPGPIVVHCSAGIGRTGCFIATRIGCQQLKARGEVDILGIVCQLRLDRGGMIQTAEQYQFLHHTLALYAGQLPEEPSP
Ecoli WT expand: blocks growth of wild type E. coli BW25113 | OD600 absorbance | growth inhibition, % at 100 µM | actives 0.15% (n = 98,000) | AID 710;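 active = growth inhibition above about 50% at one test dose, limit read from the data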;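 note: growth measured after 20 h incubation at 37 °C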
Hits are given with their value; i = inactive; nt = no result given. In the library only some 1.3% were active in any assay of this set; here they are far more common.

SMILES	TNAP act mid DEA	PLAP act	HePTP inhibitor	Ecoli WT expand
CCOc1ccc2nc(NC(=O)c3cnc(C)cn3)sc2c1	nt	2.6	nt	i
N/C(COc1ccc(F)cc1)=N\NC(=O)c1cccnc1Oc1ccccc1	nt	2	nt	i
Cc1ccc(S(=O)(=O)/N=C(\c2ccc(Cl)cc2)N2CCOCC2)cc1	nt	i	nt	i
Cc1ccc(S(=O)(=O)N(CC(=O)N2CCC(C)CC2)c2cccc(C)c2)cc1	nt	2.2	nt	i
CC1(C)C(=O)N(Cc2ccccc2)c2ccccc2N1C(=O)c1ccc(Cl)cc1	nt	nt	i	nt
Cc1nnc(NC(=O)c2ccc3ccccc3c2)o1	i	i	i	50
COCCCN1C(=O)c2[nH]nc(-c3cc(C)cc(C)c3O)c2C1c1ccc(O)c(OC)c1 (configuration not stated)	i	i	i	i
CN=C(c1ccco1)n1c(=S)nc(-c2ccco2)n(C)c1=S	i	2.7	i	i
CCC(=O)N1CCc2cc(S(=O)(=O)NC(Cc3ccccc3)C(=O)NC3CCCC3)ccc21 (configuration not stated)	i	i	i	i
COc1ccccc1C(=O)Nc1nnc(-c2ccc(F)cc2)o1	i	i	i	i
COc1ccc(-c2nnc(Nc3nc4c(OC)cccc4s3)o2)c(OC)c1	nt	nt	nt	i
COc1ccc(NC(=S)NNC(=O)C(C)n2nc(C)c([N+](=O)[O-])c2C)cc1 (configuration not stated)	nt	2.3	nt	i
CCCOC(=O)Nc1nc2ccccc2o1	i	i	i	i
O=C(Nc1ccc(Br)cc1C(=O)O)c1ccc2c(c1)C(=O)N(C1CCCCC1)C2=O	nt	nt	i	nt
O=C1NN(c2ccc(Cl)cc2)C(=O)/C1=C\c1ccc(-c2cccc(C(=O)O)c2)o1	nt	nt	103	nt
CCc1ccc2nc(Nc3nc(COC)cc(=O)[nH]3)nc(C)c2c1	nt	2.5	nt	i
CCC(C)(C)n1nnnc1C(c1ccc2ncccc2c1)N1CCN(Cc2ccc3c(c2)OCO3)CC1 (configuration not stated)	i	2.1	i	i
S=c1[nH]nc(Cc2ccccc2)n1Cc1ccco1	i	2.1	i	i
CC(=O)Nc1c(C)ccc2c1C(C)CC21CCCC1 (configuration not stated)	nt	nt	104	nt
Cc1cc(-n2c(C)cc(C(=O)CN3C(=O)NC4(CCCCCC4)C3=O)c2C)no1	i	i	i	i
CCCCn1c(CCn2nc(C)c(Br)c2C)n[nH]c1=S	nt	2.1	nt	i
COc1ccc2nc(NC(=O)C(NS(=O)(=O)c3cccc4nsnc34)C(C)C)sc2c1 (configuration not stated)	nt	2.1	nt	i
O=C(CSCC(=O)Nc1ccc(F)c([N+](=O)[O-])c1)Nc1ccccc1	nt	nt	i	nt
COc1ccc2[nH]c(C(=O)O)c(NS(=O)(=O)c3ccc(Cl)s3)c2c1	i	2.2	i	i
O=C(C[n+]1cc2ccccc2c2ccccc21)c1ccccc1	nt	nt	nt	i
SMILES	TNAP act mid DEA	PLAP act	HePTP inhibitor	Ecoli WT expand
CCCCCc1c(C)nc(Nc2nc(C)c3cc(OC)ccc3n2)[nH]c1=O	i	2	i	i
N#Cc1cc([N+](=O)[O-])cnc1Sc1ccccc1	nt	nt	i	nt
COc1ccc(CNS(=O)(=O)c2ccc(OC)cc2)cc1	nt	i	i	i
CCn1c(SCC(=O)N2CCCC(C)C2)nnc1-c1ccc(S(=O)(=O)N2CCN(C)CC2)cc1 (configuration not stated)	nt	2	nt	i
CCOc1ccccc1N1CCN(C(=O)c2cccc(F)c2)CC1	nt	nt	103	nt
Nc1nc(SCC(=O)C23CC4CC(CC(C4)C2)C3)n[nH]1	i	2.1	i	i
O=c1nc(/C=C/c2ccc(-c3ccc(F)cc3)o2)cc(C(F)(F)F)[nH]1	nt	i	nt	i
COc1ccc(CC(=O)NNC(=O)c2ccc(Cl)cc2)cc1OC	nt	nt	i	nt
CCOC(=O)C1CCCN(Cc2ccc(OC)cc2OC)C1 (configuration not stated)	i	i	i	i
O=C(NCc1ccc2c(c1)OCO2)c1ccccc1F	nt	nt	i	nt
CC(Oc1cccc(Cl)c1)C(=O)N1CCN(c2ccc(Cl)cc2)CC1 (configuration not stated)	nt	nt	i	nt
O=C(CSc1ccc(C(F)(F)F)cc1[N+](=O)[O-])Nc1ccccc1	nt	i	105	i
Cc1ccc2nc3c(cc2c1)c(NC(=O)c1ccccn1)nn3CC(C)C	nt	2.3	nt	i
CCCCCC(=O)N/N=C(\C)c1ccccn1	nt	2.4	nt	i
CCOc1ccc(C(=O)N/N=C/c2ccc(-c3ccc(S(=O)(=O)Nc4ncccn4)cc3)o2)cc1	nt	2.1	nt	i
COc1ccc(-c2nnn(CC(=O)N(Cc3ccccc3Cl)C(C(=O)NCC3CCCO3)c3ccco3)n2)cc1OC (configuration not stated)	nt	2	nt	i
Cc1ccccc1Cn1ccc(-c2ccc3c(c2)OCO3)n1	nt	i	nt	i
COc1ccc(-c2nnc(Nc3nc4c(OC)cccc4s3)o2)cc1	i	2.3	i	i
